# Source: PubChem BioAssay (Tox21)
# A number with no mark means an inactive call. Results filed as inconclusive are left out. Entries that show only a call come without a potency. Active and inactive are the calls of the source. Unless noted, calls follow the shape of the dose curve; as a rule, active = well fitted curve in the direction sought with a large enough effect in the repeat runs; inconclusive = weak or mixed curves; inactive = no such curve, though single readings can be large; an effect the other way counts as inactive or inconclusive.
# Legend:
# [1] = qHTS assay for small molecule agonists of the p53 signaling pathway (AID 651631; calls by dose curve; also: nearly all actives have a fitted effect of over 15% in size)
# Procedure, shortened: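 Readout was fluorescence from the LiveBLAzer FRET substrate, applied for 2 h at room temperature after 16 h compound exposure at 37 °C. Cells were the p53RE-bla HCT-116 line, with beta-lactamase driven by p53 response elements.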
# [2] = qHTS assay for small molecules that induce genotoxicity in human embryonic kidney cells expressing luciferase-tagged ATAD5 (AID 651632); also: nearly all actives have a fitted effect of over 15% in size
# Procedure, shortened: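 Test compounds were delivered by pin tool onto HEK293T reporter cells (2,000/well) expressing ATAD5 fused to luciferase. After 16 hr at 37C, 5% CO2, Amplite was added for 30 min at room temperature and luminescence was measured.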
# [3] = qHTS assay for small molecule agonists of the p53 signaling pathway - cell viability (AID 651633; calls by dose curve; also: series mostly up to about 83 µM; nearly all actives have a fitted effect of over 30% in size)
# Procedure, shortened: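 Viability counter-read: CellTiter-Glo luminescence (30 min, room temperature) in the same p53RE-bla plates. These plates had been exposed to compounds for 16 h at 37 C.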
# [4] = qHTS assay for small molecules that induce genotoxicity in human embryonic kidney cells expressing luciferase-tagged ATAD5 - cell viability (AID 651634; calls by dose curve; also: nearly all actives have a fitted effect of over 25% in size)
# Procedure, shortened: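 Quantitative high-throughput format. HEK293T cells expressing ATAD5 fused to luciferase were plated at 2,000 cells/well and treated 15.5 hr with compound versus DMSO. Viability was determined by fluorescent live-cell protease substrate, 30 min at 37C.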
# [5] = qHTS assay for small molecule disruptors of the mitochondrial membrane potential - cell viability (AID 720634; calls by dose curve;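 also: human HepG2 liver cancer cells; series mostly up to about 83 µM; nearly all actives have a fitted effect of over 20% in size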)
# Procedure, shortened: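 Same-well counter-screen: following the MMP dye addition, CellTiter-Glo was added to 1 hr compound-treated HepG2 cells and luminescence read after 30 min at room temperature.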
# [6] = qHTS assay to test for compound auto fluorescence at 590 nm (red) in HepG2 cells (AID 720674)
# Procedure, shortened: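 We screened compounds on adherent HepG2 cells, incubating them for an hour at 37 C in 5% CO2 before reading emission at 590 nm under 540 nm excitation; values reflect equivalence to Rose Bengal sodium fluorescence.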
# [7] = qHTS assay to test for compound auto fluorescence at 535 nm (green) in HepG2 cells (AID 720675)
# [8] = qHTS assay to test for compound auto fluorescence at 460 nm (blue) in HEK293 cells (AID 720678)
# Procedure, shortened: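 Blue read-out at excitation 405 nm and emission 460 nm follows overnight compound exposure of HEK293 cells at 37C in 5% CO2. Activity is given as auto fluorescence equivalency to triamterene.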
# [9] = qHTS assay to test for compound auto fluorescence at 590 nm (red) in HEK293 cells (AID 720679)
# Procedure, shortened: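 Red channel, Ex/Em 540/590nm; signal expressed as equivalency to Rose Bengal sodium. HEK293, 2,000 cells/well, 10% dialyzed FBS; 23 nL compound pinned after 4-5 hr attachment; overnight 37C/5% CO2 before reading.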
# [10] = qHTS assay to test for compound auto fluorescence at 535 nm (green) in HEK293 cells (AID 720680)
# [11] = qHTS assay to test for compound auto fluorescence at 460 nm (blue) in HEK293 cell free culture (AID 720681)
# Procedure, shortened: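 Blue fluorescence (Ex 405/Em 460 nm, triamterene-equivalent) was read immediately after pin transfer of compound or DMSO into medium (DMEM, 10% FBS) without cells.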
# [12] = qHTS assay to test for compound auto fluorescence at 535 nm (green) in HEK293 cell free culture (AID 720682)
# Procedure, shortened: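 Compounds were pin-transferred into cell-free DMEM with 10% FBS, and green fluorescence was read at excitation 485 nm and emission 535 nm. Intensities were expressed as fluorescein-equivalent values.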
# [13] = qHTS assay to test for compound auto fluorescence at 590 nm (red) in HEK293 cell free culture (AID 720683)
# Procedure, shortened: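 Red-channel autofluorescence of compounds in culture medium (DMEM, 10% FBS), no cells, measured at 540/590 nm. Rose Bengal sodium is the reference fluorophore for equivalence.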
# [14] = qHTS assay to test for compound auto fluorescence at 590 nm (red) in HepG2 cell free culture (AID 720684)
# Procedure, shortened: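 Cell-free; medium MEM + 10% FBS; compound or DMSO added by pintool; read Ex 540/Em 590 nm; Rose Bengal sodium as red reference fluorophore.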
# [15] = qHTS assay to test for compound auto fluorescence at 460 nm (blue) in HepG2 cell free culture (AID 720685)
# Procedure, shortened: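 Cell-free plates of MEM plus 10% FBS received 23 nL compound or DMSO vehicle; blue-channel (405/460 nm) intensity scored against triamterene as reference fluorophore.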
# [16] = qHTS assay to test for compound auto fluorescence at 535 nm (green) in HepG2 cell free culture (AID 720686)
# [17] = qHTS assay to test for compound auto fluorescence at 460 nm (blue) in HepG2 cells (AID 720687)
# Procedure, shortened: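 Blue-channel autofluorescence (Ex/Em 405/460 nm, triamterene-equivalent) was measured after 1 hr compound exposure at 37 C, 5% CO2. Cells were HepG2, plated overnight at 37 C in MEM plus 10% FBS.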
# [18] = target: Glucocorticoid receptor (Homo sapiens) (UniProt P04150); experiment: qHTS assay to identify small molecule agonists of the glucocorticoid receptor (GR) signaling pathway (AID 720691; active = well fitted activation curve with a large enough effect in the signal ratio in the repeat runs, not every such curve was filed as active; the % refers to the signal ratio)
# Procedure, shortened: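 A HeLa cervical cancer line expressing GR and a glucocorticoid response element-driven beta-lactamase gene is treated with compounds for 18 h; LiveBLAzer B/G FRET substrate is then applied and fluorescence read.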
# [19] = target: Glucocorticoid receptor (Homo sapiens) (UniProt P04150); experiment: qHTS assay to identify small molecule antagonists of the glucocorticoid receptor (GR) signaling pathway (AID 720692; active = well fitted inhibition curve with a large enough effect in the signal ratio in the repeat runs, not every such curve was filed as active; the % refers to the signal ratio)
# Procedure, shortened: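 GRE-bla HeLa line, dex-stimulated (5 nM final). Compound exposure 18 h, 37 C. Beta-lactamase FRET read after 2 h RT substrate.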
# [20] = qHTS assay to identify small molecule antagonists of the glucocorticoid receptor (GR) signaling pathway - cell viability counter screen (AID 720693); also: nearly all actives have a fitted effect of over 55% in size
# [21] = qHTS assay for identifying genotoxic compounds that show differential cytotoxicity against isogenic chicken DT40 cell lines with known DNA damage response pathways - wild type cell line (AID 743012); also: potency is read from the fitted curve at half-maximal effect; nearly all actives have a fitted effect of over 60% in size
# Procedure, shortened: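 300 wt DT40 cells/well; cpd (DMSO) pintool-transferred after ~0.5 h at 37 C/5% CO2; 40 h incubation; CellTiter-Glo added, 30 min RT; luminescence read.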
# [22] = qHTS assay for identifying genotoxic compounds that show differential cytotoxicity against isogenic chicken DT40 cell lines with known DNA damage response pathways - Rev3 mutant cell line (AID 743014); also: potency is read from the fitted curve at half-maximal effect; nearly all actives have a fitted effect of over 55% in size
# [23] = qHTS assay for identifying genotoxic compounds that show differential cytotoxicity against isogenic chicken DT40 cell lines with known DNA damage response pathways - Rad54/Ku70 mutant cell line (AID 743015); also: potency is read from the fitted curve at half-maximal effect; nearly all actives have a fitted effect of over 60% in size
# [24] = qHTS assay to identify small molecule antagonists of the androgen receptor (AR) signaling pathway - cell viability counter screen (AID 743033; also: nearly all actives have a fitted effect of over 45% in size)
# [25] = qHTS assay to identify small molecule antagonists of the androgen receptor (AR) signaling pathway using the MDA cell line - cell viability counter screen (AID 743041; also: nearly all actives have a fitted effect of over 45% in size)
# Procedure, shortened: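 Viability read by CellTiter-Fluor fluorescence in the same wells as the antagonist screen, added after 15.5 h of a 16 h, 37C exposure. Human breast carcinoma MDA-kb2 AR-luc cells, compounds co-dosed with agonist R1881.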
# [26] = system: thyroid hormone receptor (rat, GH3 cells); experiment: qHTS assay to identify small molecule agonists of the thyroid receptor (TR) signaling pathway (AID 743066; calls by dose curve)
# [27] = target: Estrogen receptor (Homo sapiens) (UniProt P03372); experiment: qHTS assay to identify small molecule antagonists of the estrogen receptor alpha (ER-alpha) signaling pathway (AID 743069; active = well fitted curve in the direction sought with a large enough effect in the signal ratio in the repeat runs, not every such curve was filed as active; the % refers to the signal ratio)
# Procedure, shortened: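 Antagonist mode: compounds in DMSO were co-added with 17beta-estradiol to ER-alpha-bla HEK293 cells (2% charcoal-stripped serum) and left 18 h at 37C. Reporter inhibition was measured as FRET fluorescence after 2 h LiveBLAzer substrate at room temperature.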
# [28] = qHTS assay to identify small molecule antagonists of the estrogen receptor alpha (ER-alpha) signaling pathway - cell viability counter screen (AID 743074; calls by dose curve;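 also: HEK293 cells carrying ER-alpha-UAS-bla reporter stimulated with 17beta-estradiol; nearly all actives have a fitted effect of over 45% in size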)
# [29] = target: Estrogen receptor (Homo sapiens) (UniProt P03372); experiment: qHTS assay to identify small molecule agonists of the estrogen receptor alpha (ER-alpha) signaling pathway (AID 743075; calls by dose curve;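 also: HEK293 GripTite cells with ER-alpha and UAS-driven beta-lactamase reporter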)
# [30] = target: Estrogen receptor (Homo sapiens) (UniProt P03372); experiment: qHTS assay to identify small molecule agonists of the estrogen receptor alpha (ER-alpha) signaling pathway using the BG1 cell line (AID 743079); also: potency is read from the fitted curve at half-maximal effect; nearly all actives have a fitted effect of over 20% in size
# [31] = qHTS assay to identify small molecule antagonists of the estrogen receptor alpha (ER-alpha) signaling pathway using the BG1 cell line (AID 743080; calls by dose curve;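 also: BG1 cells stimulated with 17beta-estradiol alongside compound; series mostly up to about 70 µM; nearly all actives have a fitted effect of over 25% in size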)
# Procedure, shortened: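 Luminescence from a 4×ERE-luciferase reporter in BG1-Luc-4E2 cells served as read-out. Cells, pre-cultured 5 days in stripped-serum phenol-red-free medium, were exposed to compound with 17beta-estradiol co-stimulation for 21.5 h at 37 C.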
# [32] = qHTS assay to identify small molecule antagonists of the estrogen receptor alpha (ER-alpha) signaling pathway using the BG1 cell line - cell viability counter screen (AID 743081);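 also: compound given together with 17beta-estradiol as the ER stimulus; series mostly up to about 70 µM; nearly all actives have a fitted effect of over 45% in size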
# [33] = target: Aromatase (Homo sapiens) (UniProt P11511); experiment: qHTS assay to identify aromatase inhibitors (AID 743083); also: series mostly up to about 70 µM; nearly all actives have a fitted effect of over 55% in size
# [34] = qHTS assay to identify aromatase inhibitors - cell viability counter screen (AID 743084);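 also: cells stimulated with testosterone during compound exposure; nearly all actives have a fitted effect of over 55% in size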
# [35] = target: Aryl hydrocarbon receptor (Homo sapiens) (UniProt P35869); experiment: qHTS assay to identify small molecule that activate the aryl hydrocarbon receptor (AhR) signaling pathway (AID 743085);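 also: HG2L7.5c1 human HepG2 liver cells with stably integrated DRE-driven firefly reporter; series mostly up to about 70 µM; nearly all actives have a fitted effect of over 15% in size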
# Procedure, shortened: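 Luminescence (ONE-Glo) from a dioxin-responsive-element luciferase reporter in HG2L7.5c1 HepG2 cells after 24 hr compound exposure at 37C; viability measured by CellTiter-Fluor fluorescence beforehand.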
# [36] = qHTS assay to identify small molecule that activate the aryl hydrocarbon receptor (AhR) signaling pathway - cell viability counter screen (AID 743086)
# Procedure, shortened: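 Cytotoxicity counter screen: CellTiter-Fluor signal (30 min, 37 C) in 4000 HepG2 cells/well carrying the DRE-luciferase reporter, following 24 h compound exposure at 37 C.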
# [37] = target: Peroxisome proliferator-activated receptor gamma (Homo sapiens) (UniProt P37231); experiment: qHTS assay to identify small molecule agonists of the peroxisome proliferator-activated receptor gamma (PPARg) signaling pathway (AID 743094; active = well fitted activation curve with a large enough effect in the signal ratio in the repeat runs, not every such curve was filed as active; the % refers to the signal ratio)
# Procedure, shortened: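 Cell-based bla reporter, HEK293H background, PPARg-driven UAS. Pre-incubation 5 h, 37C, 5% CO2. Compound 17 h, 37C. Substrate 1 h RT; fluorescence.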
# [38] = qHTS assay to identify small molecule antagonists of the estrogen related receptor (ERR) signaling pathway - cell viability counter screen (AID 1224818);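 also: series mostly up to about 46 µM; viability measured after 17.5 h of compound exposure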
# Procedure, shortened: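 Cytotoxicity check run alongside the ERR antagonist screen: cells exposed to test compounds 17.5 h at 37 C, viability taken as CellTiter-Fluor fluorescence intensity.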
# [39] = qHTS assay to identify small molecule antagonists of the estrogen related receptor (ERR) signaling pathway (AID 1224819;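 also: luminescence from an ERR-driven luciferase reporter measured with One-Glo reagent; series mostly up to about 46 µM; nearly all actives have a fitted effect of over 50% in size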)
# Procedure, shortened: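 ERR reporter cells were plated at 2,000 cells/well and left 6 h at 37 C/5% CO2 before pin-tool transfer of compounds in DMSO. After 18 h at 37 C, One-Glo was added and luminescence was read 30 min later at room temperature.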
# [40] = system: estrogen-related receptor alpha (ERRalpha) with PGC-1alpha coactivator, human; experiment: qHTS assay to identify small molecule antagonists of the estrogen related receptor signaling pathway with the pleiotropic PPARgamma coactivator (PGC) (AID 1224821; calls by dose curve;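 also: series mostly up to about 46 µM; lower luminescence signal means antagonism of PGC/ERR signalling; nearly all actives have a fitted effect of over 50% in size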)
# Procedure, shortened: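 A PGC/ERR cell line supplied by NTP is seeded, allowed 6 h at 37 C, and treated with test compounds in DMSO for 18 h. Signal is then measured as luciferase luminescence using One-Glo.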
# [41] = qHTS assay to identify small molecule antagonists of the estrogen related receptor signaling pathway with the pleiotropic PPARgamma coactivator (PGC) cell viability counter screen (AID 1224822;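 also: series mostly up to about 46 µM; viability read after 17.5 h compound exposure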)
# Procedure, shortened: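 Viable cell signal (CellTiter-Fluor, 30 min, 37 C/5% CO2) was measured in PGC/ERR cells after a 17.5 h compound incubation.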
# [42] = qHTS assay to identify small molecule agonists of the estrogen related receptor signaling pathway with the pleiotropic PPARgamma coactivator (PGC) (AID 1224823)
# Procedure, shortened: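 Compounds dissolved in DMSO are added by pin tool to PGC/ERR cells that have settled for 6 h, and incubation continues 18 h at 37 C. Reporter output is measured as One-Glo luminescence.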
# [43] = qHTS assay to identify small molecule phospholipidosis (PLD) inducers (AID 1259344; active = well fitted curve in the direction sought with a large enough effect; an effect the other way counts as inactive or inconclusive)
# Procedure, shortened: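 Phospholipid accumulation was scored by imaging: fixed, Hoechst-counterstained HepG2 cells stained with LipidTOX Red after 24 h compound exposure at 37 C. Read-outs were pit count and pit intensity per well or per cell, with amiodarone and DMSO controls.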
# [44] = target: Nuclear receptor subfamily 1 group I member 2 (Rattus norvegicus) (UniProt Q9R1A7); experiment: Rat pregnane X receptor (rPXR) activation by small molecules, qHTS assay (AID 1346983); conditions: rPXR luciferase reporter cells, One-Glo luminescence, 24 h; max activation: active compounds read high; also: nearly all actives have a fitted effect of over 20% in size
# Procedure, shortened: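 Luminescent readout (One-Glo luciferase, 30 min room temperature) followed 24 hr compound treatment at 37 C of rPXR cells plated 2,000 per well and preincubated 5hr; qHTS format with compounds delivered in DMSO.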
# [45] = target: Nuclear receptor subfamily 1 group I member 2 (Homo sapiens) (UniProt O75469); experiment: CYP3A4 induction through human pregnane X receptor (PXR) by small molecules, qHTS assay (AID 1346984); also: nearly all actives have a fitted effect of over 40% in size
# Procedure, shortened: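 Human PXR activation is tracked via CYP3A4 promoter-luciferase in DPX-2 (HepG2) cells. Compounds treat cells for 24hr at 37C, and luminescence is read after One-Glo.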
# Chain of Estrogen receptor (Homo sapiens) (P03372 whole entry, looked up): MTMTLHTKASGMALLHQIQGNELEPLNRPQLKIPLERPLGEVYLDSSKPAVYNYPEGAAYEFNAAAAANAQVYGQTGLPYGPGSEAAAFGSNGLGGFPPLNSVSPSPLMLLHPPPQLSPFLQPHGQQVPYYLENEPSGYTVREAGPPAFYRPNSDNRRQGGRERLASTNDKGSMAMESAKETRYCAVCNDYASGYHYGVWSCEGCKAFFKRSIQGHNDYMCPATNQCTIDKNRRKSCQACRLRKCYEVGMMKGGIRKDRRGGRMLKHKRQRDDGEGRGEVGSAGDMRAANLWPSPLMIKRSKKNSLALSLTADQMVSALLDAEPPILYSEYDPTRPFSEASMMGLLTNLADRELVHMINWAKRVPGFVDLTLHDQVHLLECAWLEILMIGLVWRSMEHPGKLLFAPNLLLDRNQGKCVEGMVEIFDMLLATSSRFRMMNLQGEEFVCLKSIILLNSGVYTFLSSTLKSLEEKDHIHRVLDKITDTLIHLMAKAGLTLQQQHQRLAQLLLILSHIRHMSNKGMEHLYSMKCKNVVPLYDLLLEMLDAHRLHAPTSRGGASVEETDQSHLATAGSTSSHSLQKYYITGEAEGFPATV
# Chain of Glucocorticoid receptor (Homo sapiens) (P04150 whole entry, looked up): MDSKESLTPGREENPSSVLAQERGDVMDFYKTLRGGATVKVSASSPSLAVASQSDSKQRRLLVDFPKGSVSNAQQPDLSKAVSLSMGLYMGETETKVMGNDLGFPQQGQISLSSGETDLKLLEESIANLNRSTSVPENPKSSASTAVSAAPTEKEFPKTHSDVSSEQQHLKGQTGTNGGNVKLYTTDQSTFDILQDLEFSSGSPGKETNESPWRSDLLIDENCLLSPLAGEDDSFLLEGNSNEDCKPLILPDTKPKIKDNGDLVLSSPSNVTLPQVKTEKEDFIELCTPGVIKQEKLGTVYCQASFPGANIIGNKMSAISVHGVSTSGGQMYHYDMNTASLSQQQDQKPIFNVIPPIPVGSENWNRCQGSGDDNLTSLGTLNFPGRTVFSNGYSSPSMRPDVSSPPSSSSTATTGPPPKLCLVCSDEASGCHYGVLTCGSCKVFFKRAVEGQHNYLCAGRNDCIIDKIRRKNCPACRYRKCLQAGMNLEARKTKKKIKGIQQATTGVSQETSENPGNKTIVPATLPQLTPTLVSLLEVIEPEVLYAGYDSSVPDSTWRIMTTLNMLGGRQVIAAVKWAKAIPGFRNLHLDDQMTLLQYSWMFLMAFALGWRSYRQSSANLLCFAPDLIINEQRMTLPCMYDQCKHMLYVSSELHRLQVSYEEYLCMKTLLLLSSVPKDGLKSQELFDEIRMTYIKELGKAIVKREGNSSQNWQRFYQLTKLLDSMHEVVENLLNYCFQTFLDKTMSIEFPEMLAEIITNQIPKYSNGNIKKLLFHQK
# Chain of Peroxisome proliferator-activated receptor gamma (Homo sapiens) (P37231 whole entry, looked up): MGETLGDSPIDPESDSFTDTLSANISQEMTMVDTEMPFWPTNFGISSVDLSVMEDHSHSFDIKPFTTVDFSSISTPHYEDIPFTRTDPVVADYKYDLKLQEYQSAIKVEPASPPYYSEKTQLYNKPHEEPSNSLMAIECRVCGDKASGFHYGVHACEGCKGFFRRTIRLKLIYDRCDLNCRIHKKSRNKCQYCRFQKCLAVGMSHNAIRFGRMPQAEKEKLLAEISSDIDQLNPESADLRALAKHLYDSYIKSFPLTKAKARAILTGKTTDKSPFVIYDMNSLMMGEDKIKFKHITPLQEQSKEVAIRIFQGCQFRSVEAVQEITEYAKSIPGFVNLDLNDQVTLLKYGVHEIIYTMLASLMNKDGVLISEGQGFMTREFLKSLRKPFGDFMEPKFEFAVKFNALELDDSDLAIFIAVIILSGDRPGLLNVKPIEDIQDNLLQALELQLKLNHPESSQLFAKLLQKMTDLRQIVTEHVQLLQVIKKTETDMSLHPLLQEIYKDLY
# Chain of Aromatase (Homo sapiens) (P11511 whole entry, looked up): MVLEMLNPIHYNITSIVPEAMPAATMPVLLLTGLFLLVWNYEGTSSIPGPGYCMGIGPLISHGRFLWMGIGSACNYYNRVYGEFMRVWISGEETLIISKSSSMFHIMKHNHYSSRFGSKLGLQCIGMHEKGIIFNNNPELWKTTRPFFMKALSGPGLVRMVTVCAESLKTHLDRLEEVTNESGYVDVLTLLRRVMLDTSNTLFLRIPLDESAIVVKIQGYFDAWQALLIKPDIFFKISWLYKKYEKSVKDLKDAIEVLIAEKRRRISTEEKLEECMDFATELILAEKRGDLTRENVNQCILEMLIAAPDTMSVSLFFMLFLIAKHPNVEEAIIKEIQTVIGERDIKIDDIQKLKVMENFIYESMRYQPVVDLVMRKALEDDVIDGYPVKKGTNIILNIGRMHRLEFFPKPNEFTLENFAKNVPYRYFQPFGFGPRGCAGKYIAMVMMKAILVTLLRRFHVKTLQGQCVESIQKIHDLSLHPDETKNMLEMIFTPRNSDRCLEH
# Chain of Aryl hydrocarbon receptor (Homo sapiens) (P35869 whole entry, looked up): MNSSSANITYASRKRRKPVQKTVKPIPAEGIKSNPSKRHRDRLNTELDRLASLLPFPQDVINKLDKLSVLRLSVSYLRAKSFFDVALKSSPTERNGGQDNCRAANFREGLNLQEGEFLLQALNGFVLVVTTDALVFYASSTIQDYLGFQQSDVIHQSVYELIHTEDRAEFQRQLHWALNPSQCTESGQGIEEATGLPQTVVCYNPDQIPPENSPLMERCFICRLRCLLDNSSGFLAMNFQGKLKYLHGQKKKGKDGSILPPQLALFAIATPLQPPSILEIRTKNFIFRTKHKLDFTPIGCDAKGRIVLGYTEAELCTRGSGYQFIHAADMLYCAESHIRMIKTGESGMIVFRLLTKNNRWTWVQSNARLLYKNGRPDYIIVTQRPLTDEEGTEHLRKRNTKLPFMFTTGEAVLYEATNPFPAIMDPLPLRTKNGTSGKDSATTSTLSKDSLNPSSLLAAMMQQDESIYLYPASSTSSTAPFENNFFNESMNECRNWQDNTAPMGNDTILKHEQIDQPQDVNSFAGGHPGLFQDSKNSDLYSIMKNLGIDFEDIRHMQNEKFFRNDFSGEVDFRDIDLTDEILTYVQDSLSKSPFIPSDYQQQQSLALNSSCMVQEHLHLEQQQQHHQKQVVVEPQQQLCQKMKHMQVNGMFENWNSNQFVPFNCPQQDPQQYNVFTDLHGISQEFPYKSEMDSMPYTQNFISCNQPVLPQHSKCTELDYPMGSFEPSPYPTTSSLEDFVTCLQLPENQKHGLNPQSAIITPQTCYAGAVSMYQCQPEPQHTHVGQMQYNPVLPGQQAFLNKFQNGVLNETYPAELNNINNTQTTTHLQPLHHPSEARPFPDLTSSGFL
# Chain of Nuclear receptor subfamily 1 group I member 2 (Rattus norvegicus) (Q9R1A7 whole entry, looked up): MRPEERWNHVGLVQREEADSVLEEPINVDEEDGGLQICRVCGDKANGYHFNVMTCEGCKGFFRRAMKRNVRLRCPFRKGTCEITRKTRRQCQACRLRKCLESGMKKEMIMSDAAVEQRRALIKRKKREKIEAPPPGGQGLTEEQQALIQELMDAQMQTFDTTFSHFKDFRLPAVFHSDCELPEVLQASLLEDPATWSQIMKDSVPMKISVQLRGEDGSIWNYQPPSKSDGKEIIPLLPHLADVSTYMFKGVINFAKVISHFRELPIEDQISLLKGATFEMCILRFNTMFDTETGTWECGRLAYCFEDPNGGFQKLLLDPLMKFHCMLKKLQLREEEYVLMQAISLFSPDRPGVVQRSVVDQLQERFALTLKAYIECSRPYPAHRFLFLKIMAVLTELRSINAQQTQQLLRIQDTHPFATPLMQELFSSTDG
smiles,measurement,setting,value
CC(C)NC(C)Cc1ccc(I)cc1 (stereo not given),Potency,[1],inactive
same,Potency,[2],inactive
same,Potency,[3],inactive
same,Potency,[4],inactive
same,Potency,[5],inactive
same,outcome,[6],inactive
same,Potency,[7],inactive
same,Potency,[8],inactive
same,outcome,[9],inactive
same,Potency,[10],inactive
same,Potency,[11],inactive
same,Potency,[12],inactive
same,outcome,[13],inactive
same,outcome,[14],inactive
same,Potency,[15],inactive
same,Potency,[16],inactive
same,Potency,[17],inactive
same,Potency,[18],inactive
same,Potency,[19],inactive
same,Potency,[20],inactive
same,Potency,[21],26.6 µM (active)
same,Potency,[22],1.68 µM (active)
same,Potency,[23],13.3 µM (active)
same,Potency,[24],inactive
same,Potency,[25],inactive
same,Potency,[26],inactive
same,Potency,[27],inactive
same,Potency,[28],inactive
same,Potency,[29],inactive
same,Potency,[30],21.1 µM (active)
same,Potency,[31],inactive
same,Potency,[32],inactive
same,Potency,[33],inactive
same,Potency,[34],inactive
same,Potency,[35],inactive
same,Potency,[36],inactive
same,Potency,[37],inactive
same,Potency,[38],inactive
same,Potency,[39],inactive
same,Potency,[40],inactive
same,Potency,[41],inactive
same,Potency,[42],inactive
same,Potency,[43],inactive
same,max activation,[44],-3.06%
same,Potency,[45],inactive
